Data taken from PubChem BioAssay (NCATS).
Results filed as inconclusive are left out. The source made the active and inactive calls. The call rests on the fitted dose curve; in most records, active means well fitted inhibition curve with a large enough effect; inconclusive means small, poorly fitted or top-dose-only effect; inactive means flat fitted curve, though single readings scatter.

Assays:
Experiment in all cases: qHTS profiling for inhibitors of Plasmodium falciparum proliferation (AID 504749); further: nearly all actives have a fitted effect of over 60% in size
Conditions in all cases: P. falciparum in erythrocytes, SYBR Green DNA, 72 h; series mostly up to 28.7 µM
CP335 = system: CP335
Outline: (§1)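 Three-day growth assay of blood-stage parasites in erythrocytes (0.3% parasitemia, 2.5% hematocrit) at 37 C, 5% CO2, quantified by SYBR Green DNA staining after overnight detergent lysis.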

DFO2036 = system: DFO2036
Outline: as §1

DIV14 = system: DIV14
Outline: as §1

DIV17 = system: DIV17
Outline: as §1

DIV30 = system: DIV30
Outline: as §1

Dd2 = system: Dd2
Outline: as §1

ECU = system: ECU
Outline: as §1

FAB9 = system: FAB9
Outline: as §1

GB4 = system: GB4
Outline: as §1

HB3 = system: HB3
Outline: as §1

ICS = system: ICS
Outline: as §1

JCK = system: JCK
Outline: as §1

N140 = system: N140
Outline: as §1

P93_24 = system: P93_24
Outline: as §1

P94_40 = system: P94_40
Outline: as §1

PAD = system: PAD
Outline: as §1

PC15 = system: PC15
Outline: as §1

PC26 = system: PC26
Outline: as §1

PC49 = system: PC49
Outline: as §1

SC27B = system: SC27B
Outline: as §1

Measured: Potency

O=c1[nH]cnc2nc[nH]c12
inactive: CP335 | DFO2036 | DIV14 | DIV17 | DIV30 | Dd2 | ECU | FAB9 | GB4 | HB3 | ICS | JCK | N140 | P93_24 | P94_40 | PAD | PC15 | PC26 | PC49 | SC27B

CN(C(=O)c1c(O)c2ccccc2n(C)c1=O)c1ccccc1
inactive: CP335 | DFO2036 | DIV14 | DIV17 | DIV30 | Dd2 | ECU | FAB9 | GB4 | HB3 | ICS | JCK | N140 | P93_24 | P94_40 | PAD | PC15 | PC26 | PC49 | SC27B

CC1CC(OC(=O)c2ccccc2O)CC(C)(C)C1 (stereo not given)
inactive: CP335 | DFO2036 | DIV14 | DIV17 | DIV30 | Dd2 | ECU | FAB9 | GB4 | HB3 | ICS | JCK | N140 | P93_24 | P94_40 | PAD | PC15 | PC26 | PC49 | SC27B

Cc1ccccc1N=Nc1ccc(N=Nc2c(O)ccc3ccccc23)c(C)c1
inactive: CP335 | DFO2036 | DIV14 | DIV17 | DIV30 | Dd2 | ECU | FAB9 | GB4 | HB3 | ICS | JCK | N140 | P93_24 | P94_40 | PAD | PC15 | PC26 | PC49 | SC27B

NS(=O)(=O)c1ccc(NC(=O)CCC(=O)O)cc1
inactive: CP335 | DFO2036 | DIV14 | DIV17 | DIV30 | Dd2 | ECU | FAB9 | GB4 | HB3 | ICS | JCK | N140 | P93_24 | P94_40 | PAD | PC15 | PC26 | PC49 | SC27B

Cc1c(N(C)C)c(=O)n(-c2ccccc2)n1C
inactive: CP335 | DFO2036 | DIV14 | DIV17 | DIV30 | Dd2 | ECU | FAB9 | GB4 | HB3 | ICS | JCK | N140 | P93_24 | P94_40 | PAD | PC15 | PC26 | PC49 | SC27B

NS(=O)(=O)c1cc(-c2nn[nH]n2)c(NCc2cccs2)cc1Cl
inactive: CP335 | DFO2036 | DIV14 | DIV17 | DIV30 | Dd2 | ECU | FAB9 | GB4 | HB3 | ICS | JCK | N140 | P93_24 | P94_40 | PAD | PC15 | PC26 | PC49 | SC27B

CCCCC1(COC(=O)CCC(=O)O)C(=O)N(c2ccccc2)N(c2ccccc2)C1=O
inactive: CP335 | DFO2036 | DIV14 | DIV17 | DIV30 | Dd2 | ECU | FAB9 | GB4 | HB3 | ICS | JCK | N140 | P93_24 | P94_40 | PAD | PC15 | PC26 | PC49 | SC27B

CN/C(=C\[N+](=O)[O-])NCCSCc1csc(CN(C)C)n1
inactive: CP335 | DFO2036 | DIV14 | DIV17 | DIV30 | Dd2 | ECU | FAB9 | GB4 | HB3 | ICS | JCK | N140 | P93_24 | P94_40 | PAD | PC15 | PC26 | PC49 | SC27B

CC(C(=O)O)c1ccc2c(c1)Cc1cccnc1O2 (stereo not given)
inactive: CP335 | DFO2036 | DIV14 | DIV17 | DIV30 | Dd2 | ECU | FAB9 | GB4 | HB3 | ICS | JCK | N140 | P93_24 | P94_40 | PAD | PC15 | PC26 | PC49 | SC27B

CC(=O)Oc1cccc(C)c1
inactive: CP335 | DFO2036 | DIV14 | DIV17 | DIV30 | Dd2 | ECU | FAB9 | GB4 | HB3 | ICS | JCK | N140 | P93_24 | P94_40 | PAD | PC15 | PC26 | PC49 | SC27B

Cc1ccc(S(=O)(=O)NC(=O)NC2CCCCCCC2)cc1
inactive: CP335 | DFO2036 | DIV14 | DIV17 | DIV30 | Dd2 | ECU | FAB9 | GB4 | HB3 | ICS | JCK | N140 | P93_24 | P94_40 | PAD | PC15 | PC26 | PC49 | SC27B

CC(C)(C)C(=O)OCOC(=O)[C@@H]1N2C(=O)[C@@H](NC(=O)[C@H](N)c3ccccc3)[C@H]2SC1(C)C
inactive: CP335 | DFO2036 | DIV14 | DIV17 | DIV30 | Dd2 | ECU | FAB9 | GB4 | HB3 | ICS | JCK | N140 | P93_24 | P94_40 | PAD | PC15 | PC26 | PC49 | SC27B

CCc1cccc(CC)c1NC(=O)CN(CC(=O)O)CC(=O)O
inactive: CP335 | DFO2036 | DIV14 | DIV17 | DIV30 | Dd2 | ECU | FAB9 | GB4 | HB3 | ICS | JCK | N140 | P93_24 | P94_40 | PAD | PC15 | PC26 | PC49 | SC27B
